Measured values from ChEMBL document CHEMBL4513216, “Probing the Open Global Health Chemical Diversity Library for Multistage-Active Starting Points for Next-Generation Antimalarials” (ACS Infect Dis, 2020).
The whole screen tested about 69,000 compounds, of which about 8,600 (12%) showed an effect of 50% or more. Shown is part of a subset that was picked to be rich in strong results.

What follows are compounds tested on Plasmodium berghei (assay: Screen against P. berghei liver stage (PbLuc), transformed with Luciferase, at 10uM). Details: tested at 10 uM.
Assay type: functional, HepG2

Structure (SMILES)	INHIBITION [%]
c1cncc(C(Cn2cnnc2)N2CCOCC2)c1 (stereo not drawn)	7.31
Cc1cc(F)ccc1CNCc1cccc(C(=O)N2CCCC2)c1	7.67
O=C(CS(=O)(=O)c1ccccn1)NC1CCCc2ccccc21 (stereo not drawn)	-17.8
Cc1[nH]c2ccc(C(=O)N3C[C@@H](O)[C@H](N4CCOCC4)C3)cc2c1C	-29.8
O=C(CCc1ccc(-c2ccccc2)[nH]1)N1CCCC(n2ccnc2)C1 (stereo not drawn)	3.5625
Cc1cnc(CN2C[C@H]3CC(Oc4ccccc4)C[C@H]3C2)cn1 (stereo partly drawn)	30.4
Cc1cnn(-c2cccc(N3CCN(c4cc(C)nc(C)n4)CC3)n2)c1	85.5
O=C(CC1CCCC1)N1CCn2cc(Cn3cccn3)nc2C1	31.1
COc1c(C)cnc(CN2CCn3c(C)nnc3C2)c1C	-7.53
COCc1nc(C(=O)N2CCCC2c2ccncc2)cs1 (stereo not drawn)	29.7
Cc1cnn(CCNCC(O)c2ccc(S(C)(=O)=O)cc2)c1 (stereo not drawn)	12.6
Cn1cc(CN2CCC3(CC2)CCN(C(=O)c2cscn2)CC3)cn1	34.4
CN(CCc1ccncc1)C1CCCN(Cc2noc(C3CC3)n2)C1 (stereo not drawn)	14.8
Fc1ccc(F)c(CN2CCC(c3cc4ncccc4cn3)CC2)c1	63.8
Cc1nc(C2(NCC(=O)NCCc3cccs3)CCCC2)no1	-81.3
CCOc1c(Cl)cccc1NCc1cc(C)on1	-10.2
c1ccc2nc(N3CCCC(Cn4cncn4)C3)cnc2c1 (stereo not drawn)	-2.55
CN(C)C(=O)c1cccc(CNc2ccc(C#N)cn2)c1	73.8
O=C(Nc1ccccc1OCCc1ccccn1)N1CCOCC(O)C1 (stereo not drawn)	12.3
O=C(c1ccc[nH]1)N1CCc2ncc(Cn3cccn3)n2CC1	25.6
CN(C)c1cc(CNC(=O)CC2CCCCC2)ccn1	4.34
CNC(=O)CN1CCOC(c2cccc(N)n2)C1 (stereo not drawn)	-5.8
CCn1c(CC2CCN(C(=O)c3cc(C(C)C)n[nH]3)CC2)n[nH]c1=O	41.5

Structure (SMILES)	INHIBITION [%]
COCC1c2c(cnn2C)CCN1Cc1ccc(C)cc1 (stereo not drawn)	31.7
O=C1NC2(CCN(Cc3ccsc3)CC2)CC1c1ccncc1 (stereo not drawn)	12.6
Cc1nnc2n1CCN(C(=O)c1cnc(C3CC3)s1)C2	53.9
COCC(=O)NC1CC2(CCN(Cc3ccco3)CC2)c2ccccc21 (stereo not drawn)	32.4
Cn1nnnc1SC1CCc2ccccc2NC1=O (stereo not drawn)	56.3
Cc1nn(C)c2cnn(Cc3ccc(C(=O)NC4CC4)o3)c12	16.8
CC(C)CN1CCN(C)C(CCO)C1 (stereo not drawn)	34.4
Cc1ccc(C(=O)N2CCC(Oc3c(C)cccc3C)CC2)c(=O)[nH]1	-1.25
Clc1ccc(N2CCC(OCC3CCCCO3)CC2)nc1 (stereo not drawn)	34.5
N#Cc1ccc(CNCC2(c3ccccc3)CCOCC2)cc1	-32.8
O=C1NCCN1C1CCN(Cc2nc(-c3ccc(F)cc3)no2)CC1	93.6
Cn1cnc2cc(C(=O)N3CCN(CCO)[C@@H]4CS(=O)(=O)C[C@@H]43)ccc21	73.6
CN1CCN(Cc2cnc3n2CCN(C(=O)c2ccnnc2)C3)CC1	32.2
CCOCCN1CCN(CC(O)c2ccc(OC)cc2)CC1 (stereo not drawn)	-9.39
Cc1ccc(-n2cccn2)cc1S(=O)(=O)N1C[C@H](C2CC2)[C@@H](N)C1	59.5
CCC1CN(C(=O)c2ncccc2O)CCC(=O)N1Cc1ccccc1 (stereo not drawn)	7.43
CC(C)(C)OC(=O)N1CCC[C@H](NCc2cc[nH]c2)C1	49.5
Cc1ccc(C(=O)Cc2c(Cl)nc3n(C)c(=O)n(C)c(=O)n23)cc1	85
COc1ccccc1CCNC(=O)N1CCC(n2cncn2)CC1	16.9
CN(Cc1nnc2ccccn12)C(=O)CC1CCCCC1	10.7
Cc1[nH]c(=O)[nH]c(=O)c1CN1CCCC(CCc2c(F)cccc2F)C1 (stereo not drawn)	6.8
Cc1cc(CN2CCCn3nc(CCC(=O)O)cc3C2)ccc1F	60.2
CCOC(=O)c1sc2ccsc2c1CNC(=O)CC	57.2

Structure (SMILES)	INHIBITION [%]
Cn1cc(C#N)c(=O)n(CC(O)c2ccccc2F)c1=O (stereo not drawn)	-4.185
Nc1nc2c(c(N3CCCC(CN4CCCC4=O)C3)n1)CCNCC2 (stereo not drawn)	48.5
Cc1nc(C)n(C2CCCN(C(=O)CCOCC(C)C)C2)n1 (stereo not drawn)	7.27
CC(C)NC(=O)c1ccc2c(c1)nc1n2CCN(Cc2ccccc2)C1	33.3
COc1cccc(S(=O)(=O)N2CCCCC2CCN2CCOCC2)c1 (stereo not drawn)	22.6
COc1ccc(CN(C)CCS(=O)(=O)c2ccc(Cl)cc2)cc1OC	68.8
CS(=O)(=O)NCCC1CCCN(Cc2ccccc2F)C1 (stereo not drawn)	43.1
Cc1c(C(=O)N2CCN(C)CC2)n(C)c2ccc(Cl)cc12	20.9
Cc1cnc(N2CC3(CCN(Cc4cccnc4)C3)C2)nc1	27.2
N#Cc1cccc(NS(=O)(=O)c2ccc(C(=O)O)cc2F)c1	45.7
Cc1cc(C(=O)N[C@H]2COC[C@@H]2N2CCOCC2)c2ccc(F)cc2n1	55.4
CCCNc1ncc(-c2cc(C3CC3)nc(N)c2C#N)cn1	34.4
FC(F)Oc1ccc(CN2CCOC3(CCOCC3)C2)cc1Cl	38
CC(C)(C)c1cnc(CNCC2CCCN2c2cccnn2)o1 (stereo not drawn)	34.1
CNc1cc(C2CCCN2Cc2ccc(OCC(=O)O)cc2)ccn1 (stereo not drawn)	-17.7
CN(Cc1cn2c(n1)CN(CC1CCOC1)CC2)Cc1ccco1 (stereo not drawn)	53.2
O=C(NCc1ccccc1CN1CCOCC1)Nc1nncs1	-10.4
Cc1n[nH]c(C2CN(C(=O)CCOCC(F)(F)F)CCO2)n1 (stereo not drawn)	13.6
Cc1ccc(-c2noc(C3CCN3C(=O)c3cc[nH]n3)n2)s1 (stereo not drawn)	85
O=C(c1ncccn1)N1C[C@H]2CCC[C@@]2(COCc2cccnc2)C1	45.5
Cc1noc([C@H]2C[C@@H]3CCN(C(=O)c4cccn4C)C[C@H]3O2)n1	25.8
Cc1cccc(C(Nc2nccc(-c3ccc(C)nc3C)n2)C2CC2)n1 (stereo not drawn)	-11.2
Cn1cc(CN(Cc2ccccc2)Cc2ccccn2)cn1	1.62

Structure (SMILES)	INHIBITION [%]
COCC(C)(NC(=O)c1cc(Cl)c(-n2cccc2)cc1OC)C(N)=O (stereo not drawn)	-35
CCc1nc(C2CCCN(C(=O)C3=NN(C(C)C)C(=O)CC3)C2)no1 (stereo not drawn)	28.7
COc1ccc(NC(=O)N(CC2CCOC2)C2CC2)cn1 (stereo not drawn)	12.85
CSc1ncccc1C(=O)N1CCCC1c1ccc(C(=O)N(C)C)s1 (stereo not drawn)	65.2
CCc1nnc(CN2CCCC(Cn3nc(C)nc3C)C2)o1 (stereo not drawn)	44.9
Cc1ccccc1-n1cc(CNc2ncnc3c2CCNCC3)cn1	-20.7
Cc1nc(CSCCC(=O)NCc2ccncc2)cs1	-4.94
CCc1nnc(CN(C)C2CCCN(Cc3noc(C4CC4)n3)C2)o1 (stereo not drawn)	27.8
Cc1nc(O)cc(C2CCN(Cc3cccc(F)c3F)C2)n1 (stereo not drawn)	25
CCCC(=O)NC1CCN(c2ccccc2S(=O)(=O)CC)CC1	58.5
CCNc1ncc(C(=O)N2Cc3nc(C)[nH]c(=O)c3C2)cn1	6.94
O=C(C1CCOCC1)N1C[C@@H]2C[C@@H](c3nc(C4CC4)cs3)O[C@@H]2C1	31.8
Cc1ncc(C(=O)NCCNc2ccncc2)s1	-21.3
COCCNC(=O)Nc1cccc2c1CCN(S(C)(=O)=O)C2	65.4
COC(C)(C)CNC(=O)c1cn(-c2cccc(Cl)c2F)nn1	18.7
COc1ccc(C(CNC(=O)NCc2csc(C)n2)N(C)C)cc1 (stereo not drawn)	23.5
CCc1cnc(CN(C(C)=O)C2CCN(CCN3CCCCC3)C2)o1 (stereo not drawn)	31.9
N#Cc1ccc(CS(=O)(=O)NC(=O)c2ccc(C#N)cc2)cc1	-6.52
O=C(NCC1OCCc2cn(CC3CCOCC3)nc21)c1ccsc1 (stereo not drawn)	49.3
COCc1ncn2c1CN(C(=O)c1ccc3ccccc3n1)CC2	-6.3
CNC(=O)CN(C)C(=O)Cc1csc(C(C)C)n1	12.3
Cc1ccccc1Oc1ncccc1CNS(C)(=O)=O	0.139
Cc1cc(C)cc(N2CCN(C(=O)CCN3C[C@H]4CC[C@@H]3C4)CC2=O)c1	22.1

Structure (SMILES)	INHIBITION [%]
O=C(N1CCCC1)N1CCC(Nc2ccncn2)CC1	34.1
Cn1ccnc1CCC1CCCCN1Cc1cnc(N2CCCC2)nc1 (stereo not drawn)	-25
COCc1ncc(CN2CC(Oc3c(C)cccc3C)C2)cn1	31.2
NC(=O)C1CCN(C(=O)c2ccn(-c3ccc(F)cc3)n2)C1 (stereo not drawn)	16.1
Cc1n[nH]c(C)c1C1CCCN1C(=O)Cc1cccc(F)c1 (stereo not drawn)	40.2
COCCCN1CCN(C(=O)C(c2cccc(F)c2)N(C)C)CC1 (stereo not drawn)	50.1
CCC(=O)N1C[C@@H]2CCN(c3cnccn3)C[C@@H]2C1	-18.4
CN(Cc1ccco1)C(=O)[C@H]1CSCN1C(=O)OC(C)(C)C	29.6
CCc1nc(C2CCCN(c3ncc(Br)cn3)C2)no1 (stereo not drawn)	31.7
CC(C)(C)c1nnc(CN2CCN(CC(O)c3ccccc3)CC2)o1 (stereo not drawn)	58.2
Cc1nc(N)ccc1CC1COc2ccccc2C1 (stereo not drawn)	-27.9
CS(=O)(=O)c1ccc(CN2CCCC3(C2)C(=O)Nc2ccccc23)cc1 (stereo not drawn)	69
CC(CN1CCC2(CC1)N=C(N(C)C)NC2=O)c1ccccc1 (stereo not drawn)	0.825
Cn1cccc1C(=O)N1CCCC(Cn2cc(CO)nn2)C1 (stereo not drawn)	-2.39
Cc1ccc(CN2CCc3ncnc(-c4cccnc4)c3CC2)o1	13.7
Cc1nc(CC2CCN(Cc3ccc(CCC(C)(C)O)cc3)CC2)no1	60.7
Cc1cc(S(=O)(=O)N2CCCN3CCCC3C2)ccc1F (stereo not drawn)	88.1
CCOc1cccc(C(=O)N2CCC(c3n[nH]c(C4CC4)n3)CC2)c1	11.2
Cc1ncccc1Oc1nccnc1C1CCN(C(C)C)CC1	40.9
Cc1cc(CNC(=O)c2cc(NC(=O)C(C)C)ccc2Cl)no1	68.3
O=c1[nH]c2cc(S(=O)(=O)N3CCC(c4ccsc4)CC3)ccc2o1	16.9
